Each structure is given as a SMILES string. Calls of active or inactive are those of the source. Rule for the calls: active = hit-call score of the fitted dose curve at least 0.9, where 1 is the maximum; inactive = score below 0.9.

Our source for the outcome and AC50 values is PubChem BioAssay (EPA / NIEHS).

The nature of assay [1]: ATG_E_Box_CIS: Attagene CIS-FACTORIAL HepG2 Assay for human Enhancer Box (E-box) (AID 2282936). The following applies: HepG2 E-box cis-reporter transcription, actives raise or lower the signal. In outline: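 DMSO served as negative control and baseline for bidirectional fitting. Human hepatoma HepG2 cells, transiently transfected with cis-reporter constructs, were dosed 24 h; reporter mRNA read by RT-PCR and capillary electrophoresis.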

Assay [2] in a line: ATG_M_61_CIS: Attagene CIS-FACTORIAL HepG2 Assay for M61 Transcription Factor (Internal Marker) (AID 2282937). The following applies: HepG2 Attagene CIS-FACTORIAL M61 internal marker reporter; actives raise or lower the signal. Summed up: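 HepG2 cells transiently transfected with multiplexed cis-promoter reporter units reporting endogenous transcription factor activity, measured 24 h after dosing. Reporter mRNA quantified by RT-PCR and capillary electrophoresis; bidirectional fit against DMSO baseline.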

Assay [3] can be described thus: ATG_EGR_CIS: Attagene CIS-FACTORIAL HepG2 Assay for human Early Growth Response 1 (EGR1) (AID 2282938). Conditions: HepG2 Attagene CIS-FACTORIAL EGR reporter mRNA; actives raise or lower the signal. In outline: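 HepG2 cells transiently transfected with cis-element-driven multiplexed reporter units, dosed for 24 h. EGR1-element reporter mRNA quantified by RT-PCR, 6-FAM labelling, HpaI digestion and capillary electrophoresis; bidirectional fit versus DMSO.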

A short description of assay [4]: ATG_M_19_CIS: Attagene CIS-FACTORIAL HepG2 Assay for M19 Transcription Factor (Internal Marker) (AID 2282939). The following applies: HepG2 Attagene CIS-FACTORIAL M19 internal marker reporter; actives raise or lower the signal. Summed up: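 Chemical-treated HepG2 (24 h) with MRTU constructs; reporter transcripts detected by fluorescent RT-PCR fragment analysis on capillary electrophoresis. Internal background marker, DMSO as baseline.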

Assay [5] in a line: ATG_ERE_CIS: Attagene CIS-FACTORIAL HepG2 Assay for Estrogen Response Element (ERE) (AID 2282940). The following applies: HepG2 ERE cis-reporter, Attagene RNA transcript; actives raise or lower the signal. Summed up:
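Human liver cells (HepG2) bearing transiently transfected, promoter-regulated reporter units were exposed 24 h. Reporter mRNA induction was detected by capillary electrophoresis of labelled RT-PCR products and fitted bidirectionally to DMSO.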

Assay [6] in a line: ATG_Ets_CIS: Attagene CIS-FACTORIAL HepG2 Assay for human Erythroblast Transformation Specific (ETS) (AID 2282941). Conditions: HepG2 ETS cis-reporter transcription, actives raise or lower the signal. Summed up:
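Human HepG2 hepatoma cells were transiently transfected with promoter-driven reporter constructs and treated for 24 hours. Reporter transcripts were quantified by RT-PCR with fluorescent primer extension; bidirectional curve fitting used DMSO as reference.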

A short description of assay [7]: ATG_FoxO_CIS: Attagene CIS-FACTORIAL HepG2 Assay for human Forkhead box O (FoxO) (AID 2282943). Conditions: HepG2 Attagene cis-reporter, FoxO element, mRNA; actives raise or lower the signal. Summed up:
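Endogenous transcription factor activity read from multiplexed cis-promoter reporter transcripts in transiently transfected HepG2, 24 h after dosing. Reporter RNA measured via RT-PCR plus capillary electrophoresis of FAM-labeled products; gain or loss relative to DMSO.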

Assay [8] can be described thus: ATG_GATA_CIS: Attagene CIS-FACTORIAL HepG2 Assay for human GATA Binding Protein (AID 2282944). The following applies: HepG2 GATA cis-element reporter, Attagene multiplex mRNA; actives raise or lower the signal. Summed up: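 Transfected cis-reporter HepG2 cells were treated with chemicals for 24 hours. Total RNA was then converted to cDNA, amplified with reporter-specific primers and analysed by fluorescent capillary electrophoresis, using DMSO-treated wells as baseline.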

Assay [9] is described as follows: ATG_GLI_CIS: Attagene CIS-FACTORIAL HepG2 Assay for human Zinc Finger Protein GLI1 (AID 2282945). Conditions: HepG2, Attagene cis-factorial reporter mRNA, GLI element; actives raise or lower the signal. In outline: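 Bidirectional curve fits relative to DMSO, using reporter mRNA levels from RT-PCR plus capillary electrophoresis. Cells were HepG2 transiently carrying cis-regulated reporter constructs, harvested 24 h after dosing.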

Assay [10] concerns the target Bile acid receptor (Homo sapiens) (UniProt Q96RI1). Put plainly: ATG_IR1_CIS: Attagene CIS-FACTORIAL HepG2 Assay for human Nuclear Receptor Subfamily 1 Group H Member 4 (NR1H4), IR1 submotif (AID 2282946). The following applies: IR1 reporter transcription, actives raise or lower the signal. In outline: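 Cells (human HepG2) carry transiently transfected cis-promoter reporter transcription units. Compounds are incubated 24 h, total RNA is reverse-transcribed and amplified, and labelled fragments are resolved by capillary electrophoresis. Curves use DMSO as baseline.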

Assay [11] in a line: ATG_GRE_CIS: Attagene CIS-FACTORIAL HepG2 Assay for human Glucocorticoid Response Elements (GRE) (AID 2282947). Conditions: HepG2 GRE cis-reporter, Attagene multiplex mRNA; actives raise or lower the signal. In outline: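 Assay uses human hepatoma HepG2 cells transfected with cis-promoter reporter units, exposed 24 h. mRNA from reporters detected by RT-PCR plus capillary electrophoresis; DMSO serves as negative control and baseline.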

Assay [12] can be described thus: ATG_ISRE_CIS: Attagene CIS-FACTORIAL HepG2 Assay for human Interferon Regulatory Factor 1 (IRF1) binding to an Interferon-Stimulated Response Element (ISRE) (AID 2282948). The following applies: HepG2 ISRE cis-reporter (Attagene), mRNA transcription readout; actives raise or lower the signal. Summed up: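 Cell-based cis-reporter assay; HepG2; 24 h exposure; reporter mRNA by RT-PCR plus capillary electrophoresis fluorescence; activity in either direction scored relative to DMSO.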

The nature of assay [13]: ATG_M_32_CIS: Attagene CIS-FACTORIAL HepG2 Assay for M32 Transcription Factor (Internal Marker) (AID 2282949).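 Note: background control marker of the multiplexed CIS panel rather than a real target.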 Conditions: HepG2 Attagene cis-factorial M32 reporter, mRNA; actives raise or lower the signal. Summed up:
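Following 24 h chemical exposure of HepG2 cells transiently expressing cis-promoter reporter constructs, reporter transcript levels were determined by RT-PCR with fluorescent labelling and capillary electrophoresis, then fitted bidirectionally against DMSO.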

Assay [14] is described as follows: ATG_M_06_CIS: Attagene CIS-FACTORIAL HepG2 Assay for M06 Transcription Factor (Internal Marker) (AID 2282950). The following applies: HepG2 Attagene CIS-FACTORIAL M06 internal marker reporter; actives raise or lower the signal. In outline:
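Cells (HepG2, transiently carrying cis-driven reporter units) receive chemical for 24 h before RNA isolation. Reporter cDNA is PCR-amplified, FAM-labelled by primer extension, HpaI-digested and sized on a capillary analyser.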

Assay [15] concerns the target Hypoxia-inducible factor 1-alpha (Homo sapiens) (UniProt Q16665). Put plainly: ATG_HIF1a_CIS: Attagene CIS-FACTORIAL HepG2 Assay for human Hypoxia Inducible Factor 1 (HIF1A) (AID 2282951). Conditions: HepG2 Attagene cis-factorial HIF1a reporter transcription; actives raise or lower the signal. In outline:
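HepG2 cells transiently transfected with multiple cis-regulated reporter transcription units measure endogenous transcription factor activity. After 24 h exposure, reporter mRNA is quantified by RT-PCR with 6-FAM labelling, HpaI digestion and capillary electrophoresis. Bidirectional fitting against DMSO.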

In assay [16] the target is Hepatocyte nuclear factor 6 (Homo sapiens) (UniProt Q9UBC0). The assay is described as follows: ATG_HNF6_CIS: Attagene CIS-FACTORIAL HepG2 Assay for human Hepatocyte Nuclear Factor 6 (HNF6) (AID 2282952). The following applies: HepG2 Attagene cis-factorial HNF6 reporter transcription; actives raise or lower the signal. In outline:
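HepG2 cells transiently transfected with cis-element-driven multiplexed reporter units measuring endogenous transcription factor activity. After 24 h exposure, reporter mRNA quantified by RT-PCR, FAM-labelled fragments and capillary electrophoresis; bidirectional fitting versus DMSO.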

Assay [17] deals with Heat shock factor protein 1 (Homo sapiens) (UniProt Q00613). Put plainly: ATG_HSE_CIS: Attagene CIS-FACTORIAL HepG2 Assay for human Heat Shock Transcription Factor 1 (HSE) (AID 2282953). Conditions: HepG2 HSE cis-reporter, Attagene RNA transcription; actives raise or lower the signal. Summed up: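 Liver-derived HepG2 cells carry transiently introduced multiple reporter units governed by cis promoters. Reporter RNA measured 24 h post-dose through reverse transcription, PCR amplification, fluorescent labelling and capillary electrophoresis, normalised to DMSO.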

A short description of assay [18]: ATG_MRE_CIS: Attagene CIS-FACTORIAL HepG2 Assay for human Metal Responsive Element (MRE) (AID 2282954). Conditions: HepG2 MRE cis-reporter transcription, Attagene multiplex; actives raise or lower the signal. Summed up:
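After a 24 h chemical exposure, transiently transfected HepG2 cells yield RNA whose reporter sequences are amplified, FAM-labelled and sized by capillary electrophoresis. Curves are fitted bidirectionally relative to DMSO.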

The nature of assay [19]: ATG_PBREM_CIS: Attagene CIS-FACTORIAL HepG2 Assay for human Phenobarbital-responsive Enhancer Module (PBREM) (AID 2282955). Conditions: HepG2 PBREM cis-reporter, Attagene multiplexed transcription; actives raise or lower the signal. Summed up:
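HepG2 cells transiently transfected with multiple cis-regulated reporter units measure endogenous transcription factor activity; 24 h compound exposure. Reporter mRNA quantified by RT-PCR, fluorescent labelling, HpaI digestion and capillary electrophoresis; bidirectional fit versus DMSO.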

Assay [20] deals with Hepatocyte nuclear factor 3-beta (Homo sapiens) (UniProt Q9Y261). Put plainly: ATG_FoxA2_CIS: Attagene CIS-FACTORIAL HepG2 Assay for human Forkhead box A2 (FOXA2) (AID 2282942). The following applies: HepG2 cis-reporter transcription factor activity, 24 h; actives raise or lower the signal. In outline: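 HepG2 transiently transfected with a multiplexed cis-promoter reporter library read endogenous FOXA2 activity. After 24 h compound exposure, reporter mRNA was quantified by RT-PCR, HpaI digestion and capillary electrophoresis. Bidirectional fit against DMSO.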
Chain of Hepatocyte nuclear factor 3-beta (Homo sapiens) (Q9Y261 whole entry, looked up): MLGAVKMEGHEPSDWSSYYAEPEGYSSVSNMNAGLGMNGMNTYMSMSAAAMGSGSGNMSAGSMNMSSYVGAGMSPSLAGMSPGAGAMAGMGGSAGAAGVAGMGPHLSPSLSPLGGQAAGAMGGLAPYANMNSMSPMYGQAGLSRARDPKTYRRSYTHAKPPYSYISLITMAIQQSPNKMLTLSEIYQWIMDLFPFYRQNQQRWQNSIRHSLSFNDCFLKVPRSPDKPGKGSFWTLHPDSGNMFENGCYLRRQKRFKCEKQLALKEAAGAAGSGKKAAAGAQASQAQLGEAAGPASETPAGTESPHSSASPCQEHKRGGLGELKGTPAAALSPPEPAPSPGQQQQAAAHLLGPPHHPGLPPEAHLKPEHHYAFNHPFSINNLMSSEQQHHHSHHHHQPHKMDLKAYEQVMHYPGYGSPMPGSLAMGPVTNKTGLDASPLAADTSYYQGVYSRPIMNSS

Chain of Heat shock factor protein 1 (Homo sapiens) (Q00613 whole entry, looked up): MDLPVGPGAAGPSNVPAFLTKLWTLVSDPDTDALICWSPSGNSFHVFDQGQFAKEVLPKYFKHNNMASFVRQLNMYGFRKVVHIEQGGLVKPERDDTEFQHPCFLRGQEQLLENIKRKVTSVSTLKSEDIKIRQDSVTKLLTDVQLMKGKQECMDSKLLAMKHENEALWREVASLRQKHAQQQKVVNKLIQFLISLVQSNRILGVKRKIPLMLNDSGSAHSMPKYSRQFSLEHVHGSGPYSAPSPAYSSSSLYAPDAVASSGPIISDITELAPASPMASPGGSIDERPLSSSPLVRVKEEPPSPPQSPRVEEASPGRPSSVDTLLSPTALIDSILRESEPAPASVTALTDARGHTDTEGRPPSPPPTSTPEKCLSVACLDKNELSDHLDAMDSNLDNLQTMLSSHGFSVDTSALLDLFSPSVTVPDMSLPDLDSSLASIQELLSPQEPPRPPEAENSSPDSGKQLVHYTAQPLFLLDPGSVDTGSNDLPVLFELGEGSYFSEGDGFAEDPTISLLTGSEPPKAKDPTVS
Chain of Bile acid receptor (Homo sapiens) (Q96RI1 whole entry, looked up, the tested form may be a part): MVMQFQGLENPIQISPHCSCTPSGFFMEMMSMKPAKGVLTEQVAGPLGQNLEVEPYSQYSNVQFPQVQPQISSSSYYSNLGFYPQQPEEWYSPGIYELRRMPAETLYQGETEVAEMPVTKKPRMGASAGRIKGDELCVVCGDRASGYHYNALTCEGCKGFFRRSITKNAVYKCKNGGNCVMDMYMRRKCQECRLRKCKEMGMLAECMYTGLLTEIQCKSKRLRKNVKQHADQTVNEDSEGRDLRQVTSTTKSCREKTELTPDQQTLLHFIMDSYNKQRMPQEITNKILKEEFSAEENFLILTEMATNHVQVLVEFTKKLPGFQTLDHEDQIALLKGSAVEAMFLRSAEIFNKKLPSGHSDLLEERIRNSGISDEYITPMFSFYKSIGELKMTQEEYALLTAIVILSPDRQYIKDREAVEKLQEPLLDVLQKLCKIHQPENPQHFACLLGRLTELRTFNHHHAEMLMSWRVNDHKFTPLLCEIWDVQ
Chain of Hepatocyte nuclear factor 6 (Homo sapiens) (Q9UBC0 whole entry, looked up, the tested form may be a part): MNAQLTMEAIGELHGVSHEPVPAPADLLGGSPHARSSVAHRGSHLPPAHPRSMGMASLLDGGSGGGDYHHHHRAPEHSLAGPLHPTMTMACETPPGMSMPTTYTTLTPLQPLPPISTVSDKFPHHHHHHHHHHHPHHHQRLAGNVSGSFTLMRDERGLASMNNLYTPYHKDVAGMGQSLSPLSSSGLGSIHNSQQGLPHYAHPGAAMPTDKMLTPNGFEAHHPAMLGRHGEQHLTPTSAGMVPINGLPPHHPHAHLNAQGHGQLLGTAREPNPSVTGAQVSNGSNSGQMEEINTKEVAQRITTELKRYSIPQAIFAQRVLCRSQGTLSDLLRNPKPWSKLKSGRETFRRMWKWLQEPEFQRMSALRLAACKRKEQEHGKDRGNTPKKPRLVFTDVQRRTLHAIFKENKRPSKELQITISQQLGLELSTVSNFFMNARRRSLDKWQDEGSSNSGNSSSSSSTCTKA
Chain of Hypoxia-inducible factor 1-alpha (Homo sapiens) (Q16665 whole entry, looked up): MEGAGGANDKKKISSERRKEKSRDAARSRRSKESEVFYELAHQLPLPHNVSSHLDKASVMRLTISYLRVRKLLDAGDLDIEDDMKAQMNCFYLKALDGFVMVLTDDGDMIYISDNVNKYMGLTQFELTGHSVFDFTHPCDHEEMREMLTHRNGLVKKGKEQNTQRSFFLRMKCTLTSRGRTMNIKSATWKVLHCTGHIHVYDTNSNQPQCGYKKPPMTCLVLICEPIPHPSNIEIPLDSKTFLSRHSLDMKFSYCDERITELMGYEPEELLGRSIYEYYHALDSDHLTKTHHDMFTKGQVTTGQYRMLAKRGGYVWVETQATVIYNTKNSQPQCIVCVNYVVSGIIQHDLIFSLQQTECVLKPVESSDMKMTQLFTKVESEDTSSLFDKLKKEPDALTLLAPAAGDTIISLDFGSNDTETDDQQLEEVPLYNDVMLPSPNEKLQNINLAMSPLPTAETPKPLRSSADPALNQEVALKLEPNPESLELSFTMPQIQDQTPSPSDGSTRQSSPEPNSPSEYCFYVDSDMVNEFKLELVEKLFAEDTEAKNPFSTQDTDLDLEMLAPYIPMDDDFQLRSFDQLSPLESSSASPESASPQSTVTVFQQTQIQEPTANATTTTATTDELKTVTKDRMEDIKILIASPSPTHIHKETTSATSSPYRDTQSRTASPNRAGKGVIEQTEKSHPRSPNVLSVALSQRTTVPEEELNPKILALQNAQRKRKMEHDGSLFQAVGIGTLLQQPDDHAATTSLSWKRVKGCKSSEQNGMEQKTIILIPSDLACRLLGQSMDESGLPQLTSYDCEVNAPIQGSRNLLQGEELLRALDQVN

Take `C#CC1(O)CC[C@H]2[C@@H]3CCC4=CCCC[C@@H]4[C@H]3CC[C@@]21C` (stereo partly drawn): the result in [1], in assay [2], in assay [3], in [7], in [8] and in assay [9] was inactive. The outcome in assay [11], in assay [12], in assay [13], in [14], in [15] and in [17] was inactive. For the same compound, the outcome in [18] was inactive. Further, the AC50 (commonly the midpoint of the concentration-response curve, whichever way the signal moves) in assay [4] is 55.9 µM (active); in assay [5], 0.0188 µM (active); in assay [6], 62.5 µM (active); in [10], 0.849 µM (active); in assay [16], 55.3 µM (active).

Turning to `CC(=O)CC(N)=O`, the outcome in assay [1], in assay [2], in assay [3], in assay [4], in [5] and in [6] was inactive. Besides, the outcome in [7], in assay [8], in assay [9], in [10], in assay [11] and in assay [12] was inactive. The compound was classed as inactive in assay [13], in [14], in assay [15], in assay [16], in [17] and in assay [18].

In the case of `CC(C)=CCCC(C)C=O` (stereo not drawn), the result in assay [1], in assay [2], in assay [3], in [4], in assay [5] and in [6] was inactive. In addition, the call in assay [7], in assay [8], in [9], in assay [10], in assay [12] and in [13] was inactive. Moreover, the call in assay [14], in assay [15], in assay [16], in [17], in assay [18] and in assay [19] was inactive.

In the case of `[Cl][In]([Cl])[Cl]`, the result in assay [1], in assay [2], in assay [3], in [4], in [6] and in assay [20] was inactive. For the same compound, the compound was called inactive in assay [9], in assay [11], in assay [12], in [13], in assay [14] and in [15]. Besides, the result in [16], in assay [18] and in assay [19] was inactive. The AC50 in [5] is 163 µM (active).

On to `CCCCCCCCCCOC(C)=O`, for which the result in assay [1], in [2], in assay [3], in assay [4], in [6] and in assay [7] was inactive. Also, the compound was classed as inactive in assay [8], in assay [9], in assay [11], in assay [12], in assay [13] and in [14]. Also, the call in [15], in assay [16], in assay [17], in [18] and in assay [19] was inactive. In addition, the AC50 in assay [5] is 8.88 µM (active).

Turning to `Cc1cnc(NC(=O)C2=C(O)c3ccccc3S(=O)(=O)N2C)s1`, the outcome in assay [1], in assay [2], in [3], in [4], in assay [5] and in [6] was inactive. Further, the compound was classed as inactive in assay [7], in [8], in [9], in assay [10], in assay [11] and in assay [12]. Further, the compound was called inactive in assay [13], in [14], in assay [16], in [17] and in assay [18].

Take `O=CC1CC1`: the result in assay [1], in [2], in [3], in assay [4], in assay [5] and in assay [6] was inactive. For the same compound, the outcome in [20], in assay [9], in assay [10], in assay [11], in [12] and in [13] was inactive. Further, the compound was called inactive in assay [14], in assay [15], in assay [16], in assay [17], in assay [18] and in [19].
